Where “and” joins values, the source holds several entries; their conditions need not be identical. Equal entries are not always repeated. Screen size: about 5,500 compounds; about 2,000 (36%) were called active. Another 18% or so got no clear call; they are omitted. No stated cut-off is given here; in the data, active means normalized growth mostly below about 0.91 (no sharp cut-off); inconclusive means no clear call, values can overlap the other calls; inactive means mostly above about 0.92. The list shows a part of the results.
Experiment: chemical genetic growth profiling, strain panel (AID 1159580);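 further: tested at 20 µM; growth read once vehicle control cultures reached saturation at 30 °C; 1 = growth at the plate median or of vehicle wells; lower values mean less growth of the strain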
Settings: S. cerevisiae deletion strains, growth OD

Measured: normalized growth

COP(=S)(OC)Oc1ccc([N+](=O)[O-])cc1
inactive: locus YAL013W, strain DEP1, active compounds read low 1.03 | locus YAL021C, strain ccr4, active compounds read low 1.01 | locus YAL026C, strain drs2, active compounds read low 0.995 | locus YAL030W, strain snc1, active compounds read low 1 | locus YBL061C, strain skt5, active compounds read low 1 | locus YBR009C, strain hhf1, active compounds read low 0.995 | locus YBR021W, strain FUR4, active compounds read low 1.01 | locus YBR023C, strain chs3, active compounds read low 0.994 | locus YBR171W, strain sec66, active compounds read low 0.994 | locus YBR229C, strain ROT2, active compounds read low 0.96 | locus YBR231C, strain swc5, active compounds read low 0.988 | locus YBR279W, strain paf1, active compounds read low 1 | locus YCL011C, strain gbp2, active compounds read low 0.992 | locus YCL016C, strain dcc1, active compounds read low 0.99 | locus YCL029C, strain bik1, active compounds read low 0.975 | locus YCL061C, strain MRC1, active compounds read low 0.991 | locus YCL069W, strain vba3, active compounds read low 0.996 | locus YCR088W, strain abp1, active compounds read low 0.99 | locus YDL005C, strain med2, active compounds read low 0.991 | locus YDL035C, strain GPR1, active compounds read low 0.988 | locus YDL040C, strain nat1, active compounds read low 0.993 | locus YDL074C, strain BRE1, active compounds read low 0.949 | locus YDL101C, strain DUN1, active compounds read low 0.973 | locus YDL134C, strain PPH21, active compounds read low 0.988 | locus YDL185W, strain tfp1, active compounds read low 0.958 | locus YDL192W, strain arf1, active compounds read low 0.972 | locus YDR001C, strain nth1, active compounds read low 1 | locus YDR069C, strain doa4, active compounds read low 0.956 | locus YDR101C, strain arx1, active compounds read low 0.984 | locus YDR137W, strain rgp1, active compounds read low 0.885 | locus YDR150W, strain NUM1, active compounds read low 0.975 | locus YDR159W, strain sac3, active compounds read low 0.981 | locus YDR162C, strain NBP2, active compounds read low 0.978 | locus YDR195W, strain ref2 1 | locus YDR297W, strain sur2, active compounds read low 0.996 | locus YDR318W, strain mcm21, active compounds read low 0.98 | locus YDR334W, strain swr1, active compounds read low 0.998 | locus YDR335W, strain msn5, active compounds read low 1.01 | locus YDR388W, active compounds read low 0.983 | locus YDR392W, strain spt3, active compounds read low 0.922 | locus YDR502C, strain sam2, active compounds read low 0.971 | locus YEL003W, strain gim4, active compounds read low 0.996 | locus YEL037C, strain rad23, active compounds read low 0.999 | locus YEL061C, strain CIN8 (second series), active compounds read low 1 | locus YEL061C, strain CIN8, active compounds read low 0.976 | locus YER015W, strain faa2, active compounds read low 0.996 | locus YER016W, strain bim1, active compounds read low 0.997 | locus YER110C, active compounds read low 0.963 | locus YER111C, strain swi4, active compounds read low 1 | locus YER155C, strain BEM2 (second series), active compounds read low 0.94 | locus YER155C, strain BEM2, active compounds read low 1.01 | locus YER167W, strain BCK2, active compounds read low 0.979 | locus YFR010W, strain ubp6, active compounds read low 0.999 | locus YGL078C, strain dbp3, active compounds read low 0.985 | locus YGL086W, strain mad1, active compounds read low 0.994 | locus YGL167C, strain pmr1, active compounds read low 0.992 | locus YGL173C, strain kem1, active compounds read low 0.99 | locus YGL227W, strain vid30, active compounds read low 0.993 | locus YGL240W, strain doc1, active compounds read low 0.987 | locus YGL248W, strain PDE1, active compounds read low 0.966 | locus YGL253W, strain hxk2, active compounds read low 0.999 | locus YGR078C, strain PAC10, active compounds read low 0.989 | locus YGR135W, strain pre9, active compounds read low 0.976 | locus YGR229C, strain SMI1, active compounds read low 0.99 | locus YGR252W, strain gcn5, active compounds read low 0.968 | locus YHR013C, strain ard1, active compounds read low 1.02 | locus YHR027C, strain rpn1, active compounds read low 0.987 | locus YHR030C, strain SLT2, active compounds read low 0.998 and 0.993 | locus YHR079C, strain IRE1 (second series), active compounds read low 0.984 | locus YHR079C, strain IRE1, active compounds read low 0.988 | locus YHR094C, strain hxt1, active compounds read low 0.987 | locus YHR129C, strain ARP1, active compounds read low 0.978 | locus YHR142W, strain chs7, active compounds read low 0.965 | locus YHR200W, strain rpn10, active compounds read low 0.987 | locus YIL066C, strain RNR3, active compounds read low 0.967 | locus YIL073C, strain SPO22, active compounds read low 0.993 | locus YIL125W, strain kgd1, active compounds read low 0.971 | locus YIR030C, strain dcg1, active compounds read low 0.98 | locus YJL092W, strain hpr5, active compounds read low 0.996 | locus YJL095W, strain BCK1 (second series), active compounds read low 0.993 | locus YJL095W, strain BCK1, active compounds read low 0.974 and 1.01 | locus YJL115W, strain asf1, active compounds read low 0.986 | locus YJL129C, strain trk1, active compounds read low 0.988 | locus YJL134W, strain LCB3, active compounds read low 0.984 | locus YJL154C, strain vps35, active compounds read low 1 | locus YJL164C, strain tpk1, active compounds read low 0.99 | locus YJL166W, strain qcr8, active compounds read low 0.983 | locus YJL168C, strain set2, active compounds read low 0.982 | locus YJL187C, strain SWE1 (second series), active compounds read low 0.983 | locus YJL187C, strain SWE1, active compounds read low 1.02 | locus YJR043C, strain POL32, active compounds read low 0.983 | locus YJR066W, strain TOR1, active compounds read low 0.953

From PubChem BioAssay AID1159580 (chemical genetic matrix, 2015)
